Consider 4 compounds from PubChem BioAssay.

Test [1] deals with Wnt5a (protein binding on small-molecule microarray). The test is described as follows: Wnt5a binders on small-molecule microarray, primary screen, biophysical, 635/667 nm fluorescence (AID 1142).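 Further: fluorescence read at 667 nm with signal to noise per printed feature.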 The conditions noted are these: 635 nm fluorescence, higher = more signal.
Test [2] in a line: cell viability in Huh7 cells, primary screen, cytotoxicity control for HCV replication inhibitor project, CellTiter-Glo luminescence, basal, 48 h (AID 1143).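 Further: Huh7 hepatoma cells carrying a hepatitis C replication reporter with no stimulus; test concentration not given here.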 Particulars: Huh7 HCV replicon, higher = more signal, called active from +8 up or from −8 down.
Test [3] in a line: P. aeruginosa biofilm formation inhibitors, primary screen, PAO1 strain, BacTiter-Glo luminescence, LB-PBS (AID 1144). Particulars: 12 h, higher = more signal.
Test [4] is described as follows: CREB reporter modulators without forskolin, primary screen, cell-based, PC12, CRE-LacZ reporter, unstimulated (AID 1145). Particulars: no forskolin, luminescence, 4.5 h, higher = more signal, called active from +8 up or from −8 down.
Test [5] is described as follows: CREB reporter modulators under forskolin, primary screen, cell-based, PC12, CRE-LacZ reporter, forskolin-stimulated (AID 1146).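 Further: PC12 cells with 6xCRE LacZ reporter stimulated by forskolin 10 µM; beta-galactosidase reporter signal reflecting CREB driven transcription.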 The conditions noted are these: luminescence, 4.5 h, higher = more signal, called active from +8 up or from −8 down.
In test [6] the target is Streptavidin (Streptomyces avidinii) (UniProt P22629). In words: streptavidin binders on small-molecule microarray, primary screen, artefact control for SMM compound annotation, biophysical, 635/667 nm fluorescence (AID 1147).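 Further: signal reflects streptavidin binding to arrayed compounds as a control protein.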 Particulars: streptavidin binding, higher = more signal.
Test [7] is described as follows: small-molecule binders of probe aInhba, primary screen, biochemical, small-molecule microarray, 635/667 nm fluorescence (AID 1148).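 Further: score merges 667nm spot fluorescence with signal-to-noise for antibody binding to printed compounds.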 The conditions noted are these: higher = more signal.
For test [8], the target named is Torsin-1A (Homo sapiens) (UniProt O14656). In words: torsin A binders from cell lysate, primary screen, small-molecule microarray, wild-type, 635/667 nm (AID 1149). The conditions noted are these: COS7 hTOR1A-WT lysate, 635 nm fluorescence, higher = more signal.
For test [9] the target is unchanged. The test is described as follows: small-molecule binders of mutant TOR1A in lysate, primary screen, cell lysate, small-molecule microarray, COS7 lysate, 635/667 nm fluorescence (AID 1150).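 Further: score pools 667 nm emission and signal to noise measuring lysate protein binding.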 The conditions noted are these: COS7 hTOR1A mutant lysate, 635 nm fluorescence, higher = more signal.
For test [10], the system named is Sonic hedgehog protein (Shh). The test is described as follows: small-molecule binders of Shh protein, primary screen, biochemical, small-molecule microarray, 635/667 nm fluorescence (AID 1151).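 Further: Shh protein binding to compounds spotted on small-molecule microarray slides; score combines spot fluorescence intensity with signal-to-noise across triplicate slides.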 Particulars: small-molecule microarray binding, 635 nm fluorescence; higher = more signal.
The nature of test [11]: E. coli DRC41 culture turbidity changes, primary screen, E. coli filamentation inducer project, strain DRC41, OD650, 48 h (AID 1152).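 Further: E. coli MC1000 strain DRC41 lacking acrAB efflux pump and sulA.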 Particulars: E. coli DRC41 (acrAB sulA), higher = more signal, called active from +8 up or from −8 down.
A short description of test [12]: small-molecule binders of probe aLefty1, primary screen, biochemical, small-molecule microarray, 635/667 nm fluorescence (AID 1153).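 Further: score merges spot fluorescence with signal-to-noise ratio from the scanned slide images.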 The conditions noted are these: higher = more signal.
Test [13] can be described thus: PSAC antagonists in infected red cells, primary screen, cell-based, P. falciparum Indochina, OD700, 1 h (AID 1154). Particulars: P. falciparum Indochina infected RBC osmotic lysis, higher = more signal, called active from +8 up or from −8 down.
The nature of test [14]: PSAC antagonists in infected red cells, primary screen, cell-based, P. falciparum Indochina, OD700, 2 h (AID 1155).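 Further: lysis reports solute entry through the parasite surface anion channel PSAC; channel blockers reduce lysis of infected cells.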 Particulars: P. falciparum Indochina infected erythrocytes, osmotic lysis OD700; higher = more signal, called active from +8 up or from −8 down.
A short description of test [15]: osmotic lysis modulators in infected erythrocytes, primary screen, PSAC antagonist project, cell-based, P. falciparum Indochina, OD700, 3 h (AID 1156). The conditions noted are these: higher = more signal, called active from +8 up or from −8 down.
Test [16] is described as follows: PSAC antagonists in infected red cells, primary screen, cell-based, P. falciparum Indochina, OD700, 18 h (AID 1157). Particulars: P. falciparum Indochina infected erythrocytes, osmotic lysis OD700, 18 h; higher = more signal, called active from +8 up or from −8 down.
Test [17] can be described thus: modulators of S6 phosphorylation in cells, primary screen, cell-based, A549, cytoblot, luminescence, serum-stimulated (AID 1158).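 Further: serum-stimulated A549 lung adenocarcinoma cells; signal is phosphorylated S6 detected by cytoblot immunostaining with HRP secondary.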 Particulars: A549 phospho-S6 cytoblot, 5 h, higher = more signal.
In test [18] the target is NADPH oxidase 2 (Homo sapiens) (UniProt P04839). In words: NOX2-dependent H2O2 signal modulators, primary screen, NOX inhibitor project, cell-based, HEK293-NOX2, PMA-stimulated, Amplex Red fluorescence (AID 1159). Further: test concentration not given here. Particulars: 45 min, higher = more signal, called active from +8 up or from −8 down.
In test [19] the target is NADPH oxidase 4 (Homo sapiens) (UniProt Q9NPH5). The test is described as follows: NOX4-dependent H2O2 signal modulators, primary screen, NOX inhibitor project, cell-based, HEK293-NOX4, tetracycline-induced, Amplex Red fluorescence (AID 1160). The conditions noted are these: 45 min, higher = more signal, called active from +8 up or from −8 down.
For test [20], the target named is NADPH oxidase 5 (Homo sapiens) (UniProt Q96PH1). In words: NOX5-dependent H2O2 signal modulators, primary screen, NOX inhibitor project, cell-based, HEK293-NOX5, Amplex Red fluorescence (AID 1161). The conditions noted are these: HEK293-NOX5, ionomycin, 45 min, higher = more signal.

The source made the active and inactive calls. Unless noted, how the calls were made is not given here.

Sequence of NADPH oxidase 4 (Homo sapiens) (Q9NPH5 whole entry, looked up): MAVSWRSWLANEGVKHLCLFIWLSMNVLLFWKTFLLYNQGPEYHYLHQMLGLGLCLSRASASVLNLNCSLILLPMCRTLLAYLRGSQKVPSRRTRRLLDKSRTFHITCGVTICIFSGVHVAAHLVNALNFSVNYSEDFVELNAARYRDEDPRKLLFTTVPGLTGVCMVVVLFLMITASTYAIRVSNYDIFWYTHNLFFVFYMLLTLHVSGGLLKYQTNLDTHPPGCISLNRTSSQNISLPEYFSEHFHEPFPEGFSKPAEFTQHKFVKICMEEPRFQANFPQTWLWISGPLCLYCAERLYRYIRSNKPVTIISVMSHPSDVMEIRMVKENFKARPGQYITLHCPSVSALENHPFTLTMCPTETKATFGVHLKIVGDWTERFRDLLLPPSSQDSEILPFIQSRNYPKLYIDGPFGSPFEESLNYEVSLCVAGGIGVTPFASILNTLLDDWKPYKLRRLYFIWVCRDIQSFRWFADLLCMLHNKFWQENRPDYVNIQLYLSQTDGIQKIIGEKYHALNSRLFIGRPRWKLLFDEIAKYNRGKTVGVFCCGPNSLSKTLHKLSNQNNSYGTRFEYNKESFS
Sequence of Streptavidin (Streptomyces avidinii) (P22629 whole entry, looked up): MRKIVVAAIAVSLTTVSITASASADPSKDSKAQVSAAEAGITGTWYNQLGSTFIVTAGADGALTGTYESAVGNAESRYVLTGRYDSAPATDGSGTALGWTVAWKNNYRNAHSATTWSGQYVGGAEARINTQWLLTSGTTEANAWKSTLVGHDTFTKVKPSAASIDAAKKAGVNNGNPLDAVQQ
Sequence of Torsin-1A (Homo sapiens) (O14656 whole entry, looked up): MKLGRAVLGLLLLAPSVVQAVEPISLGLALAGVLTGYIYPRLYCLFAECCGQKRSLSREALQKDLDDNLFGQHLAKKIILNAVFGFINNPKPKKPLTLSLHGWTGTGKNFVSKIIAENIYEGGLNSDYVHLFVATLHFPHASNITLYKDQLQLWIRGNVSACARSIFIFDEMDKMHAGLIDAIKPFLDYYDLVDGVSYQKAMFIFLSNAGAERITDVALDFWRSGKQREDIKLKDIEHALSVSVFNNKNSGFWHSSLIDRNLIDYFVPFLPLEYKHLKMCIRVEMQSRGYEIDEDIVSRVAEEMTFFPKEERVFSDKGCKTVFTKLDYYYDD
Sequence of NADPH oxidase 2 (Homo sapiens) (P04839 whole entry, looked up): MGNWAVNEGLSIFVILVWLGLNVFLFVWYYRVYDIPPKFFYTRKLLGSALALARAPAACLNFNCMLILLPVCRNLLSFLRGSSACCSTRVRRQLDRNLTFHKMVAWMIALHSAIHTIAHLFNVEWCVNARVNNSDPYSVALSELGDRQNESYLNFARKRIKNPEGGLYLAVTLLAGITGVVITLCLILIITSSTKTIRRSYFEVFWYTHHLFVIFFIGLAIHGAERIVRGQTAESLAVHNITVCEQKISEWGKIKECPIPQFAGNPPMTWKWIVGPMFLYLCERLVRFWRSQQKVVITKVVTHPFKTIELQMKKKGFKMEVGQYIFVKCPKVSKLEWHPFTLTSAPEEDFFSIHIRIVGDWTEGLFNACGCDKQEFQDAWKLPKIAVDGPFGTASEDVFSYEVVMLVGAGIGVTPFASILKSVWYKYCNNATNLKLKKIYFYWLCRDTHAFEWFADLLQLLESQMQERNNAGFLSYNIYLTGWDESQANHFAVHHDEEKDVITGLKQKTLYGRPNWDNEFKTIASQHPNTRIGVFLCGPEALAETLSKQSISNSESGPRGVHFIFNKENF
Sequence of NADPH oxidase 5 (Homo sapiens) (Q96PH1 whole entry, looked up): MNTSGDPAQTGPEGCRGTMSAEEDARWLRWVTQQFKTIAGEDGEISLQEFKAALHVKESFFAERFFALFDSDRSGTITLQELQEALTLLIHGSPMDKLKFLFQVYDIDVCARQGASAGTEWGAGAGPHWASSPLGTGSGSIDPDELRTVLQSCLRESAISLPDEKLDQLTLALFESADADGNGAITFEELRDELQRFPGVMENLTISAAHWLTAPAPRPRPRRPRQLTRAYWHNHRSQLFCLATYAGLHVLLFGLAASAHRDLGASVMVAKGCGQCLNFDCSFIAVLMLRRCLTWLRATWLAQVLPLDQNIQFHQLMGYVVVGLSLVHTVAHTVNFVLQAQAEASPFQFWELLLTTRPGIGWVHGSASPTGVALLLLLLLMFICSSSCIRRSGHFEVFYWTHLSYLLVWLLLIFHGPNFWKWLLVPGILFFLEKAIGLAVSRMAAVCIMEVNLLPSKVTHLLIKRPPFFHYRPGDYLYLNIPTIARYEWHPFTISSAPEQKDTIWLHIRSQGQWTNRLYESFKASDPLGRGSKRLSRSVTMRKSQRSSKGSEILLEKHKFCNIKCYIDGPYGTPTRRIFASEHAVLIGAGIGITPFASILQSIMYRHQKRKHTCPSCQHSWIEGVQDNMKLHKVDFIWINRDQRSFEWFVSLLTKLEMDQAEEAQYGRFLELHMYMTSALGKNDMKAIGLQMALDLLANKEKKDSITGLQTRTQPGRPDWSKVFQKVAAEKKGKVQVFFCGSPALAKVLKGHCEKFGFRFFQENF

Turning to `[N-]=[N+]=NCc1ccccc1C[C@@]1(C(N)=O)N=C(c2ccc(OCCCO)cc2)O[C@@H]1c1ccccc1`, the composite z-score was -0.182 in [1]; 0.559 in test [6]; 0.144 in [7]; 0.754 with Torsin-1A (Homo sapiens) [8]; 1.22 with Torsin-1A (Homo sapiens) [9]; -0.671 in test [10]. The composite z-score in [12] amounted to 0.408. The z-score in test [2] is -3.28 (inactive); in test [3], 0.103 (inactive); in test [4] it was 0.498 (inactive); in test [5], -0.0576 (inactive); in test [11] it was -1.25 (inactive); in test [13] it was 27.2 (active). Further, the z-score was 19.2 (active) in [14]; 0.354 (inactive) in test [15]; 2.58 (inactive) in test [16]; -0.494 in [17]; -2.31 (inactive) in test [18]; 0.64 (inactive) in test [19]. In test [20], this compound registered a z-score of -0.235.

In the case of `[N-]=[N+]=Nc1ccccc1C[C@]1(C(=O)NCCN2CCOCC2)COC(c2ccc(OCCCO)cc2)=N1`, the composite z-score was 0.898 in [1]; 1.25 in test [6]; 0.0497 in test [7]; 0.707 with Torsin-1A (Homo sapiens) [8]; 1.75 with Torsin-1A (Homo sapiens) [9]; 0.0324 in test [10]. The compound also gave a composite z-score in test [12] of 0.111. Also, the z-score was -1.06 (inactive) in [2]; 0.783 (inactive) in [3]; 0.754 (inactive) in test [4]; 1.45 (inactive) in [5]; 1.87 (inactive) in test [11]; 21.5 (active) in test [13]. Besides, the z-score in test [14] was 4.14 (inactive); in test [15], 2.57 (inactive); in test [16] it was 0.913 (inactive); in test [17] it was 0.148; in test [18], 2.89 (inactive); in test [19] it was 1.12 (inactive). In addition, the z-score in test [20] was -0.481.

In the case of `C=C[C@@H](CO)N(Cc1ccc(OC)cc1)S(=O)(=O)c1ccc(Br)cc1`, the composite z-score in [1] is -0.0447; in [6], 0.396; in test [7] it was -0.154; in the test with Torsin-1A (Homo sapiens) [8] it was 1.16; with Torsin-1A (Homo sapiens) [9], 1.13; in test [10], -0.0145. This compound returned a composite z-score in [12] of -0.639. Moreover, the z-score in test [2] is -3.07 (inactive); in test [3], -0.445 (inactive); in test [4] it was -0.104 (inactive); in [5], -0.895 (inactive); in [11], 1.77 (inactive); in test [13] it was 2.48 (inactive). Moreover, the z-score was -0.457 (inactive) in test [14]; -1.21 (inactive) in test [15]; -1.1 (inactive) in test [16]; 1.66 in [17]; -1.84 (inactive) in [18]; 0.114 (inactive) in test [19]. In test [20], the z-score was -1.26.

With `CS(=O)(=O)CCOC(=O)C1=CC(CCCO)=CC(c2ccc(CN3CCCC3)cc2)N(Cc2sc3ccccc3c2Cl)C=C1C(=O)OCCS(C)(=O)=O` (stereo not given), the composite z-score in test [1] was 0.689; in test [6], 2.48; in test [7] it was 0.794; with Torsin-1A (Homo sapiens) [8], 1.4; in the test with Torsin-1A (Homo sapiens) [9], 2.18; in test [10], 1.18. This compound had a composite z-score in [12] of 0.85. Also, the z-score in test [2] is -1.29 (inactive); in test [3], 1.13 (inactive); in [4], 2.08 (inactive); in test [5], 0.274 (inactive); in test [11], -0.794 (inactive); in test [13] it was 3.35 (inactive). Besides, the z-score in test [14] was 0.586 (inactive); in test [15], 0.51 (inactive); in [16], 0.428 (inactive); in test [17], -0.261; in [18], 0.44 (inactive); in test [19], -0.567 (inactive). Also, in [20], the z-score was -0.719.
